Activity calls are given as the source filed them. Calls come from the whole dose curve; as a rule, active = well fitted inhibition curve with a large enough effect; inconclusive = small, poorly fitted or top-dose-only effect; inactive = flat fitted curve, though single readings scatter.
Target: DNA polymerase III PolC-type (Bacillus subtilis (strain 168)) (UniProt P13267)
Experiment: qHTS Validation Assay for the Inhibitors of DNA Replication in Gram-Positive Bacteria (AID 485295);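 note: reconstituted holoenzyme with PolC plus beta clamp SSB and primase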
Conditions: Gram-positive bacterial DNA replication assay; series mostly up to 57.1 µM
Method: B Subtilis DNA polymerase III holoenzyme complex was assayed for DNA production by fluorescent detection of the double-stranded DNA product with PicoGreen dye. The holoenzyme complex was reconstituted from the following purified protein components: DNA Polymerase III, beta subunit processivity factor, SSB single-stranded DNA binding protein, and Primase. Single-stranded, circular M13Gori was used as a substrate with dNTPs and NTPs also supplied to the substrate reagent. Compounds from the NCGC collection were incubated with the holoenzyme mixture for […] at room temperature to allow binding to occur, and then the reaction was started by the addition of substrate. After 30 min incubation at room temperature, PicoGreen solution containing EDTA was added to stop the reaction and to visualize the double-stranded DNA produced. Reaction progress was measured in a ViewLux CCD imager in fluorescence intensity mode by using 480 nm excitation and 540 nm emission filter set.
1. Thaw screening compounds.
2. Label assay plates. Prepare pipette tips, reagent reservoirs, buffers and controls.
1. Thaw Enzymes, DNA template, Nucleotides and PicoGreen dye concentrate. Thawed enzymes are stable on ice for ~1
week. Other thawed components are stable indefinitely.
2. Prepare sufficient quantities of Enzyme, Substrate and PicoGreen Quench mixes (according to Table II). For the number of
compound plates being screened.
3. Ensure that the tip wash station reservoirs have clean water and turn on recirculating chiller so that the chilled deck position
1. Load 2 uL of EDTA controls (250 mM, Background, 100 % inhibition) and 2 uL of DMSO controls (Negative control, 0%
inhibition) in the screening plates (flat-bottomed black 384-well polypropylene, Greiner Bio-one).
2. Place Enzyme mix reservoir on the chiller position of the liquid handler deck. Make sure that chiller will maintain
temperature of Enzyme mix at 4degC. Substrate mix and PicoGreen Quench can be stored at room temp.
3. Program liquid handling robotics to dispense 18 uL of Enzyme mix into assay plates. Wash tips.
4. Aspirate and dispense 2 uL of compound from compound plates, mix and Incubate at room temperature for 10 minutes.
5. Aspirate 5 ul of Substrate mix, dispense into assay plates and mix by pipetting. Wash tips.
6. Incubate at room temperature (21 +/- 1 deg C) for 20 minutes.
7. Quench reactions by addition of 25 uL PicoGreen Quench mix and mix by pipetting (using HTS robotics or bulk reagent
dispenser such as a Multidrop or uFill). Keep plates in the dark or stacked until ready to read fluorescence.
8. Read fluorescence intensity of plates on plate reader using "Fluorescein (Ex 485 nm/ Em 535 nm, 0.1s)" setting.

DNA polymerase III PolC-type (Bacillus subtilis (strain 168)), sequence (P13267 whole entry, looked up): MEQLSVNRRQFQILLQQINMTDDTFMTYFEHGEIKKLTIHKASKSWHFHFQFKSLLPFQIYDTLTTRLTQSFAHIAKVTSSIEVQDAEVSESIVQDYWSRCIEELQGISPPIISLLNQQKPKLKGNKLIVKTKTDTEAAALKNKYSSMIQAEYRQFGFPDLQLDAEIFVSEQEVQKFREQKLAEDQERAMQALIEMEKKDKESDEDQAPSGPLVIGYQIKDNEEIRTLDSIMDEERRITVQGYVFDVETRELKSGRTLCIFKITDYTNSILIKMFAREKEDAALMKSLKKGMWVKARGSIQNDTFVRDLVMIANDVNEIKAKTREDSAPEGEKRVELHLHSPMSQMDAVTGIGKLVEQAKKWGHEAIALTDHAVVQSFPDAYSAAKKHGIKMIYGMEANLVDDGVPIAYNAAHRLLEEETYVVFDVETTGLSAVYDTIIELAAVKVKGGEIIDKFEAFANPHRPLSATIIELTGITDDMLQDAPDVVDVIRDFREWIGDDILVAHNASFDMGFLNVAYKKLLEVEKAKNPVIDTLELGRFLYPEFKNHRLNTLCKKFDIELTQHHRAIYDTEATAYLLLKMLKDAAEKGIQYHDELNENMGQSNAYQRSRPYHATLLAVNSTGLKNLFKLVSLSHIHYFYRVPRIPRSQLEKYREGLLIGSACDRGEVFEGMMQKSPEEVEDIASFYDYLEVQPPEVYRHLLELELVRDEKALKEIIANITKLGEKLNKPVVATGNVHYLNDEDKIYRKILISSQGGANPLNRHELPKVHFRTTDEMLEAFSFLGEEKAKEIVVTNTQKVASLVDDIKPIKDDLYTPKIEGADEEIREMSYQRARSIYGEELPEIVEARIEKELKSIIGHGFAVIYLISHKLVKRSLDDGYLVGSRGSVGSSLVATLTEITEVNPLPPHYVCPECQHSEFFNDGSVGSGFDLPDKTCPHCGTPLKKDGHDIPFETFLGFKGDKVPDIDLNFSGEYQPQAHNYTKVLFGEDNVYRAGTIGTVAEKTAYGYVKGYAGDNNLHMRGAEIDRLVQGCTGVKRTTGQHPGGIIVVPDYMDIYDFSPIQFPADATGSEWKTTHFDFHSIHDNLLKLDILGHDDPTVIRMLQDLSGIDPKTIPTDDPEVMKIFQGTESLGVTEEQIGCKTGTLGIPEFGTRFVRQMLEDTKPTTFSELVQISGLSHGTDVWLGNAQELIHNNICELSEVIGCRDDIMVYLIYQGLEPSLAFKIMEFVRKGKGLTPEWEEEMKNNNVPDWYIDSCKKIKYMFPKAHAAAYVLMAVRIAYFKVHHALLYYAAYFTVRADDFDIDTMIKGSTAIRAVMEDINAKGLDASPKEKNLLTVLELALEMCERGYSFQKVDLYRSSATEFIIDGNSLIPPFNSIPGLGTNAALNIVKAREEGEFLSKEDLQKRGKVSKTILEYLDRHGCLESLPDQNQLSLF

Compound | outcome
CCC1(c2ccc(N)cc2)CCC(=O)NC1=O (stereo not given) | inactive
CC(NC(C)(C)C)C(=O)c1cccc(Cl)c1 (stereo not given) | inactive
Cc1ncsc1CCCl | inactive
CC(C)N(CCC(C(N)=O)(c1ccccc1)c1ccccn1)C(C)C (stereo not given) | inactive
O=C(CCCN1CCC2(CC1)C(=O)NCN2c1ccccc1)c1ccc(F)cc1 | inactive
CC(C)c1cccc(C(C)C)c1O | inactive
CC(C)(C)NCC(O)c1ccccc1Cl (stereo not given) | inactive
O=P1(N(CCCl)CCCl)NCCCO1 (stereo not given) | inactive
COc1ccc2c(c1OC)C(=O)O[C@H]2[C@@H]1c2cc3c(cc2CCN1C)OCO3 | inactive
CCCCC/C=C\C/C=C\C/C=C\C/C=C\CCCC(=O)NCC(=O)O | inactive
C=C(C)[C@H]1CN[C@H](C(=O)O)[C@H]1CC(=O)O | inactive
CN1C(=O)CCS(=O)(=O)C1c1ccc(Cl)cc1 (stereo not given) | inactive
O=C(O)CCCc1ccc(N(CCCl)CCCl)cc1 | inactive
NCCc1ccc(O)cc1 | inactive
O=c1[nH]oc2c1CCNC2 | inactive
